# According to the supplement of paper PMC9399229:
# ± gives the standard deviation of the averaged measurements. The full ranking holds about 1,900 compounds; the median of “relative cell viability (CellTiter-Glo), compound alone” is about 1, and the lowest 2% start at about 0.16. The entries come from a sample that favours the lowest values as a whole.
# Tested on: Hep3B
# Experiment: relative cell viability (CellTiter-Glo), compound alone (fraction); higher = more viable cells (less growth inhibition)
# Conditions: cabozantinib 0 µM; 4 days
row,Compound,relative cell viability
1,c1ccc([C@@H]2C[C@H]2NC2CCNCC2)cc1,0.9895 ± 0.0065
2,O=c1[nH]c2ccc(Cl)cc2c(N[C@@H]2CN3CCC2CC3)c1-c1nc2ccccc2[nH]1,0.13 ± 0.018
3,CN1[C@@H]2CC(O)C[C@H]1[C@@H]1O[C@@H]12 (stereo not given in full) [Scopine],1.05 ± 0.1
4,CCN1CC2(OC(=O)c3ccccc3NC(C)=O)CCC(OC)C34C1C(CC23)C1(O)CC(OC)C2CC4C1(O)C2OC (stereo not given) [Lappaconite HBr],0.984 ± 0.092
5,[O-][n+]1ccccc1[S-].[O-][n+]1ccccc1[S-].[Zn+2] [Zinc Pyrithione],0.0193 ± 0.0014
6,COC(=O)C1=CCCN(C)C1 [Arecoline],1.02 ± 0.074
7,C[C@@H]1[C@H](O)[C@@H](C)/C=C/C=C/CC/C=C/C=C/C=C/C=C/[C@H](O[C@H]2O[C@@H](C)[C@H](O)[C@@H](N)[C@H]2O)C[C@@H]2O[C@](O)(C[C@@H](O)[C@H](O)CC[C@@H](O)C[C@@H](O)C[C@@H](O)CC(=O)O[C@H]1C)C[C@H](O)[C@H]2C(=O)O [Nystatin (Fungicidin)],1.06 ± 0.15
8,COc1cc([C@@H]2c3cc4c(cc3[C@H](O)[C@H]3COC(=O)[C@@H]23)OCO4)cc(OC)c1OC [Picropodophyllin (PPP)],0.7418 ± 0.0018
9,C[C@H]1CCC/C=C/[C@@H]2C[C@H](O)C[C@H]2[C@H](O)/C=C/C(=O)O1 [Brefeldin A],0.111 ± 0.0018
10,CN1CCN(c2nc3ccccc3nc2Cl)CC1,1.13 ± 0.04
11,CCOc1ccccc1-n1c(C(C)N2CCN(C(=O)COc3ccc(Cl)cc3)CC2)nc2ccccc2c1=O (stereo not given) [Erastin],1.21 ± 0.063
12,CCN(Cc1ccc(Cl)nc1)/C(=C/[N+](=O)[O-])NC [Nitenpyram],0.914 ± 0.12
13,Cn1cc(C2=C(c3cn(C4CCN(Cc5ccccn5)CC4)c4ccccc34)C(=O)NC2=O)c2ccccc21,1.29 ± 0.031
14,CC(C)[C@]12O[C@H]1[C@@H]1O[C@]13[C@]1(O[C@H]1C[C@H]1C4=C(CC[C@@]13C)C(=O)OC4)[C@@H]2O [Triptolide (PG490)],0.179 ± 0.009
15,CCN1CCN(C(=O)Cc2ccc(Nc3ncc(F)c(Nc4ccc(C(=O)Nc5ccccc5Cl)cc4)n3)cc2)CC1 [Aurora A Inhibitor I],0.328 ± 0.1
16,"CN1CCc2cc3c(cc2C1C1OC(=O)c2c1ccc1c2OCO1)OCO3 (single isomer, unassigned; (+)) [(+)-Bicuculline]",1.1 ± 0.094
17,CCOC(=O)c1cncn1[C@H](C)c1ccccc1 [Etomidate],1.24 ± 0.049
18,O=C1C=CC[C@@H]2[C@H]3CCCN4CCC[C@@H](CN12)[C@@H]34 [Sophocarpine],1.02 ± 0.17
19,CC(C)OC(=O)[C@H](C)N[P@](=O)(CO[C@H](C)Cn1cnc2c(N)ncnc21)Oc1ccccc1 [Tenofovir Alafenamide (GS-7340)],1.12 ± 0.17
20,C[C@@H]1O[C@@H](O[C@H]2C[C@@H](O)[C@]3(CO)[C@H]4[C@H](O)C[C@]5(C)[C@@H](C6=CC(=O)OC6)CC[C@]5(O)[C@@H]4CC[C@]3(O)C2)[C@H](O)[C@H](O)[C@H]1O [Ouabain],0.103 ± 0.0012
